Screening results as filed in PubChem.
Epigenetic derep = derepresses silenced GFP reporter in murine cells. murine LDR cells, GFP reporter derepression, 30 h. Potency, µM (top dose mostly 53.9 µM), without a hit: top-dose GFP activation, most hits filed as activators. 280,000 compounds, 0.2% hits. AID 1865; also: % of control where 0% means no effect; nearly all actives have a fitted effect of over 60% in size
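Readout is the number of GFP-expressing murine LDR cells, counted by cytometry following washing. Cells were treated with compound for 30 h at 37 C; the stably integrated CMV-GFP locus is normally silent.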
ClpP mod = qHTS Assay for Activators of ClpP; ATP-dependent Clp protease proteolytic subunit (Bacillus subtilis (strain 168)), P80244; purified B. subtilis ClpP, FRET peptide cleavage, 20 min; 340,000 compounds, 1.9% hits; Potency, µM (doses to about 57.5 µM), without a hit: at the highest dose activity change, negative = active; active = well fitted falling curve with a large enough effect; inconclusive = small, poorly fitted or top-dose-only effect; inactive = no such curve, though single readings can be large or run the other way; also: the source files actives as falling curves though it sought activators and does not explain the sign; nearly all actives have a fitted effect of over 65% in size
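FRET quenching reversal measured ClpP activation: 10 microg/mL B. subtilis ClpP at pH 8 with the FRET-FV decapeptide, read at 430 nm after 320 nm excitation. The 20-min minus 0-min signal was scaled between DMSO/no-enzyme wells and ADEP (5.8 microM final).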
PINK1 expr mod = changes PINK1 expression. PINK1 immunofluorescence, high-content cytometry, 24 h. Potency, µM (top dose mostly 76.6 µM), inactives show at the highest dose activation (PINK1 increase), most hits filed as activators. 410,000 compounds, 0.2% hits; active = well fitted activation curve with a large enough effect; inconclusive = small, poorly fitted or top-dose-only effect; cell line not stated here; also: % of control where 0% means no effect; nearly all actives have a fitted effect of over 65% in size
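Fluorescence from anti-PINK1 antibody, together with nuclear and cell stains, was scanned on a laser-scanning cytometer. Before staining, stable-line cells were incubated 24 hours with compounds at 5 concentrations; primary antibody 12 h at 10 degrees C.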
Sfp PPTase inh = Sfp phosphopantetheinyl transferase inhibition. Q9F4F7. Biochemical Sfp PPTase activity, qHTS. Potency, µM, for inactives: largest response in the series, negative = inhibition, actives largely listed as inhibitors. 310,000 compounds, 3.5% hits. AID 1490;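 also: the enzyme is Sfp with the accession as filed and its product quenches rhodamine fluorescence; 0% = enzyme reaction without inhibitor and -100% = no enzyme wells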
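Buffer: 50 mM Hepes-Na pH 7.6, 10 mM MgCl2, 0.01% Nonidet P-40, 0.01% BSA. Enzyme 15 nM, pre-exposed to compound 15 min; substrates then added and fluorescence change tracked over 30 min.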
Gal4-VP16 FLuc = counter-screen for ROR gamma inhibitors: Gal4-VP16 reporter. Drosophila S2 Gal4-VP16 UAS-luciferase, luminescence, 20 h. Potency, µM (titrated, usually from 53.6 µM), inactives show at the highest dose activity, negative = inhibition, hits mostly inhibitors. 310,000 compounds, 3.5% hits. AID 2546;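 also: Gal4-VP16 expression switched on by copper sulfate through the metallothionein promoter; % is scaled to controls: 0 for no effect and ±100 for the full control effect; nearly all actives have a fitted effect of over 50% in size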
RORgamma inh = inhibitors of mouse ROR gamma transcriptional activity; P51450; Drosophila S2 Gal4-RORgamma UAS-luciferase reporter, 20 h; Potency, µM (series often up to 53.6 µM), for the others: top-dose activity change, negative = inhibition, hits mostly inhibitors; 310,000 compounds, 5.4% hits; also: % is scaled to controls: 0 for no effect and ±100 for the full control effect; nearly all actives have a fitted effect of over 60% in size
Target sequence (P51450 whole entry, looked up, the tested form may be a part): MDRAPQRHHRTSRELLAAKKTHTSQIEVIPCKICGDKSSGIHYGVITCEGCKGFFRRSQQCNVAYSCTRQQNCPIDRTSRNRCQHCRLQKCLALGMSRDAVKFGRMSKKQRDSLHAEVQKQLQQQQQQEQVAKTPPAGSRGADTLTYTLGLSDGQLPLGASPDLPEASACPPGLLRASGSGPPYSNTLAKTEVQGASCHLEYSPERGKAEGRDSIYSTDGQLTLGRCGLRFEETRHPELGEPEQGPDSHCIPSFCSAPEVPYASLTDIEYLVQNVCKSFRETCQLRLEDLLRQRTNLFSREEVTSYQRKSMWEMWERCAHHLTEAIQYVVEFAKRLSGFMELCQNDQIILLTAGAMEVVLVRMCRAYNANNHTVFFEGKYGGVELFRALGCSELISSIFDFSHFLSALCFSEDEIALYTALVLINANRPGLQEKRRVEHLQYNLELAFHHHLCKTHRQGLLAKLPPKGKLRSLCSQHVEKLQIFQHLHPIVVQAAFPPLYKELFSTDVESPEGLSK
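A Gal4/UAS one-hybrid system in insect cells: metallothionein-promoter Gal4–ROR gamma fusion plus Photinus luciferase reporter. Copper sulfate 700 uM final, 20 hr ambient incubation, luminescent detection after 10 min with reagent.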
* hit, by the source's call; [ ] = remark or other dose. In the library only some 8.1% were active in any assay of this set; here they are far more common. Unless noted, calls follow the shape of the dose curve; as a rule, active = well fitted curve in the direction sought with a large enough effect; inconclusive = small, poorly fitted or top-dose-only effect, or another doubt; inactive = no such curve, though single readings can be large; an effect the other way counts as inactive or inconclusive. Potency is read from the fitted curve at half-maximal effect.

Results for O=C(CCn1nc(-c2ccc(Cl)cc2)c2ccccc2c1=O)Nc1ccc(OC(F)(F)F)cc1 ?
Epigenetic derep: 4.3%; ClpP mod: -3.7%; PINK1 expr mod: 4.7%

What do the screens show for `Cc1nn2c(NCCCn3ccnc3)cc(C(C)C)nc2c1-c1ccccc1`?
Epigenetic derep: -1.0%; PINK1 expr mod: -0.4%; Sfp PPTase inh: -26.2%; Gal4-VP16 FLuc: -15.4%; RORgamma inh: inconclusive

Results for Cc1ccccc1-c1nc(CS(=O)(=O)CC(=O)NCC(C)c2ccccc2)c(C)o1 (centres undefined) ?
Epigenetic derep: -0.3%; ClpP mod: -4.5%; PINK1 expr mod: 2.4%

How did COC1(C(F)(F)F)NC(=O)N(c2ccc(F)cc2)C1=O (centres undefined) do in these assays?
Epigenetic derep: -1.1%; ClpP mod: -0.4%; PINK1 expr mod: 2.1%

What do the screens show for `COc1ccc(S(=O)(=O)NCCc2nnc3ccc(SCC(=O)Nc4cc(C)cc(C)c4)nn23)cc1`?
Epigenetic derep: -1.8%; ClpP mod: -2.6%; PINK1 expr mod: 2.5%

What do the screens show for `Cc1nc(SC2CCOC2=O)c2c(C)c(C)sc2n1` (centres undefined)?
Epigenetic derep: -0.9%; ClpP mod: 0.8%; PINK1 expr mod: -1.5%; Sfp PPTase inh: 0.7%; Gal4-VP16 FLuc: 15.8µM*; RORgamma inh: 11.2µM*

Results for O=C(COc1ccccc1C(=O)Nc1ccccc1)Nc1ccccc1Cl ?
ClpP mod: -10.2%; PINK1 expr mod: 2.5%

Results for O=C(O)CNC(=O)/C(=C/c1ccco1)NC(=O)/C=C/c1ccccc1 ?
Epigenetic derep: 4.5%; ClpP mod: 1.2%; PINK1 expr mod: 5.7%; Sfp PPTase inh: 56.2µM*; Gal4-VP16 FLuc: 0.0%; RORgamma inh: 18.2%

What do the screens show for `COc1ccccc1NC(=O)CSc1oc(-c2ccccc2)nc1S(=O)(=O)c1ccc(C)cc1`?
Epigenetic derep: 1.1%; ClpP mod: -6.8%; PINK1 expr mod: -0.4%

How did Cc1ccc(CC(CC(=O)O)C(=O)NCc2ccccc2)cc1 (centres undefined) do in these assays?
Epigenetic derep: 0.0%; ClpP mod: 15.8µM*; PINK1 expr mod: -1.1%; Sfp PPTase inh: 22.5%; Gal4-VP16 FLuc: -1.8%; RORgamma inh: -0.8%

Results for COc1ccc(NC(=O)C2=C(C)Nc3ncnn3C2c2ccc(O)cc2)cc1 (centres undefined) ?
Epigenetic derep: 0.8%; ClpP mod: -0.2%; PINK1 expr mod: -2.8%

Results for NNC(=O)CSc1cccc2cccnc12 ?
Epigenetic derep: -14.3%; ClpP mod: inconclusive; PINK1 expr mod: 5.0%; Sfp PPTase inh: -2.0%; Gal4-VP16 FLuc: -20.2%; RORgamma inh: 23.2%

Results for CC1(C)Cc2c(C#N)c(NCCN3CCOCC3)nc(-c3ccco3)c2CO1 ?
Epigenetic derep: -8.8%; ClpP mod: 31.6µM*; PINK1 expr mod: 1.2%; Sfp PPTase inh: -21.4%; Gal4-VP16 FLuc: -7.7%; RORgamma inh: 0.4%

What do the screens show for `NCC(=O)c1c[nH]c2ccccc12`?
ClpP mod: -4.9%; PINK1 expr mod: 0.1%

Results for CCCC(=O)NC(=S)Nc1cccc(C(C)=O)c1 ?
Epigenetic derep: 0.0%; ClpP mod: 1.6%; PINK1 expr mod: -1.8%; Sfp PPTase inh: -8.1%; Gal4-VP16 FLuc: inconclusive; RORgamma inh: 10µM*

Results for O=C(CSc1nnc(-c2ccccc2)c(-c2ccccc2)n1)NCc1ccco1 ?
Epigenetic derep: 0.0%; ClpP mod: 0.6%; PINK1 expr mod: 0.4%; Sfp PPTase inh: inconclusive; Gal4-VP16 FLuc: 0.8%; RORgamma inh: -26.3%

How did Cc1ccc(NC(=S)N(CCN2CCOCC2)Cc2ccccc2F)cc1 do in these assays?
Epigenetic derep: -1.3%; ClpP mod: 0.3%; PINK1 expr mod: -0.6%; Sfp PPTase inh: 9.8%; Gal4-VP16 FLuc: -7.9%; RORgamma inh: inconclusive
